Laboratory results: the supplement of paper PMC6555819

Columns and labels:
Test in all cases: PBM binding z-score (relative to random genomic background probes); higher = stronger binding; sequences stand for … in GC…GCGATTGACAGCGTAGAATGAAGG
[1] = test system: FXR:RXRa (NR concentration 270 nM, RXRa partner concentration 90 nM)
Outline: (§1)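 Ligand-free nuclear receptor dimers were applied to custom Agilent 4×180K protein-binding microarrays whose double-stranded probes carried direct-repeat seeds, single-nucleotide variants, half-site ablations and random human genomic background sequences in 34-nt variable regions. Incubation lasted 1 h. Binding z-scores were computed against the random background probes from regression-normalized fluorescence.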

[2] = test system: LXRa:RXRa (NR concentration 270 nM, RXRa partner concentration 90 nM)
Outline: as §1

[3] = test system: LXRa homodimer (NR concentration 270 nM)
Outline: as §1

[4] = test system: LXRb:RXRa (NR concentration 270 nM, RXRa partner concentration 90 nM)
Outline: as §1

[5] = test system: LXRb homodimer (NR concentration 270 nM)
Outline: as §1

[6] = test system: PPARa:RXRa (NR concentration 270 nM, RXRa partner concentration 90 nM)
Outline: as §1

[7] = test system: PPARg:RXRa (NR concentration 180 nM, RXRa partner concentration 90 nM)
Outline: as §1

[8] = test system: PPARg:RXRa 270nM:90nM, anti-RXR (NR concentration 270 nM, RXRa partner concentration 90 nM)
Outline: as §1

[9] = test system: PPARg:RXRa 30nM:10nM, anti-RXR (NR concentration 30 nM, RXRa partner concentration 10 nM)
Outline: as §1

[10] = test system: PPARg:RXRa 90nM:30nM, anti-RXR (NR concentration 90 nM, RXRa partner concentration 30 nM)
Outline: as §1

[11] = test system: PPARg:RXRa DBDmut IVT, anti-RXR (DBD mutation: RXRa K156A/R161A, NR concentration 270 nM, RXRa partner concentration 90 nM)
Outline: as §1

[12] = test system: PPARg:RXRa IVT, anti-PPARg (NR concentration 270 nM, RXRa partner concentration 90 nM)
Outline: as §1

[13] = test system: PPARg DBDmut:RXRa IVT, anti-PPARg (DBD mutation: PPARg1 K132A/R137A, NR concentration 270 nM, RXRa partner concentration 90 nM)
Outline: as §1

[14] = test system: PPARg DBDmut IVT, anti-PPARg (DBD mutation: PPARg1 K132A/R137A, NR concentration 270 nM)
Outline: as §1

[15] = test system: PPARg homodimer (NR concentration 180 nM)
Outline: as §1

[16] = test system: PXR:RXRa (NR concentration 270 nM, RXRa partner concentration 90 nM)
Outline: as §1

[17] = test system: PXR homodimer (NR concentration 270 nM)
Outline: as §1

[18] = test system: RARa:RXR (NR concentration 270 nM, RXRa partner concentration 90 nM)
Outline: as §1

[19] = test system: RARa homodimer (NR concentration 270 nM)
Outline: as §1

[20] = test system: RARb:RXRa (NR concentration 270 nM, RXRa partner concentration 90 nM)
Outline: as §1

Sequence | PBM binding z-score [1] | PBM binding z-score [2] | PBM binding z-score [3] | PBM binding z-score [4] | PBM binding z-score [5] | PBM binding z-score [6] | PBM binding z-score [7] | PBM binding z-score [8] | PBM binding z-score [9] | PBM binding z-score [10] | PBM binding z-score [11] | PBM binding z-score [12] | PBM binding z-score [13] | PBM binding z-score [14] | PBM binding z-score [15] | PBM binding z-score [16] | PBM binding z-score [17] | PBM binding z-score [18] | PBM binding z-score [19] | PBM binding z-score [20]
GCAGACAGTTGAAACGCAGGTAACTCAGGGTGGC | -0.0356 | -0.382 | -0.506 | -0.476 | -0.589 | -0.162 | 0.287 | -0.573 | -0.78 | -0.65 | -0.661 | -0.74 | -1.02 | -0.586 | -0.714 | -0.372 | -0.779 | 0.0801 | -0.512 | -0.0972
ACTAGTTGGTCAGCTGAGGACACACACAATTCGG | 1.67 | -0.161 | -0.165 | 0.0976 | 0.0569 | 0.0805 | 0.997 | -0.202 | -0.228 | -0.243 | 0.766 | 1 | 0.592 | 0.377 | 0.0418 | 1.38 | 0.241 | 1.05 | 0.18 | 1.52
ACTCTGAGGACAAAGGTCAGAGCTACGCCAGTGA | 4.52 | 4.08 | 1.44 | 3.34 | 0.531 | 4.76 | 7.44 | 7 | 5.4 | 6.74 | 1.18 | 4.01 | 0.601 | 0.00649 | 3.26 | 3.74 | 0.395 | 5.19 | 0.924 | 4.47
ACTTGCAGGCCAAGGGTCACTCAAGATTAGTCCG | 2.94 | 2.83 | 0.304 | 2.98 | 0.0149 | 4.99 | 8.46 | 7.35 | 6.52 | 7.71 | 2.34 | 4.29 | 0.459 | -0.141 | 1.94 | 3.22 | 0.0748 | 3.99 | 0.96 | 3.6
ATATCTAGGTTAAGGGTCATTCAGGTTGGTTCGC | 5.3 | 5.06 | 3.85 | 4.75 | 2.55 | 6.83 | 11.7 | 10.3 | 10.8 | 12.4 | 7.59 | 8.2 | 6.43 | 4.16 | 4.9 | 5.61 | 3.45 | 5.91 | 3.76 | 3.98
GCTGCTAGGTCAGGTTGGTCAGCTTACGGGTACG | 1.11 | 0.781 | -0.122 | 0.397 | -0.0807 | 1.07 | 0.483 | 0.904 | -0.57 | 0.294 | 2.99 | 1.96 | -0.781 | -0.52 | 0.591 | 0.193 | -0.264 | 0.655 | -0.341 | 3.31
AGTCATAGTTCAGGACGAGGTAACGTAAAGCACG | 1.09 | 1.13 | -0.0495 | 0.662 | 0.0216 | 1.54 | 1.53 | 1.53 | 0.782 | 0.867 | -0.922 | 0.674 | 0.901 | 0.714 | 0.947 | 1.13 | 0.0157 | 1.31 | 0.185 | 2.59
